Activity calls are given as the source filed them.
What was measured:
Albumin (Bos taurus) = Albumin (Bos taurus) (UniProt P02769); assay: bovine serum albumin binders on microarray, profiling panel, artefact control for SMM control protein annotation, biochemical, small-molecule microarray, Alexa647 label, 635/667 nm fluorescence (AID 1118); conditions: BSA-A647 binding, fluorescence 635 nm, higher = more signal;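 further: score merges 667 nm emission intensity and signal-to-noise per printed compound spot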
Sequence of Albumin (Bos taurus) (P02769 whole entry, looked up): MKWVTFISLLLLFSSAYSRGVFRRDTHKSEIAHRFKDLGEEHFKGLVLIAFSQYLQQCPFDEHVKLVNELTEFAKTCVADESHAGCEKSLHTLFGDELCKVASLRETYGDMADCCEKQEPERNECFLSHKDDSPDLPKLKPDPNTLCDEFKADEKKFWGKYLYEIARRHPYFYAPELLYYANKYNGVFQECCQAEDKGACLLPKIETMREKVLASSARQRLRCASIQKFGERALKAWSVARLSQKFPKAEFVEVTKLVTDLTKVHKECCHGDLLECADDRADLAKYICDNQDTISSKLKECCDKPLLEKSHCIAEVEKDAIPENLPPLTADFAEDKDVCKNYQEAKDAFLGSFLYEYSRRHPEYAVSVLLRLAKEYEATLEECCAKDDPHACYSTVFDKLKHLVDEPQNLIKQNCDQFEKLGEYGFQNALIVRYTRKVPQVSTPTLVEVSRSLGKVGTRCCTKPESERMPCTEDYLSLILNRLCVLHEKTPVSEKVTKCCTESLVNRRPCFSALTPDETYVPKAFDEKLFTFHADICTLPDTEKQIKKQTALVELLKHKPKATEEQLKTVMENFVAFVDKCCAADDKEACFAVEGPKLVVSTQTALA

[1] = small-molecule microarray binders of probe aXIP, primary screen, biochemical, NeuroSMM set, 635/667 nm fluorescence (AID 1119); conditions: higher = more signal, called active from +8 up or from −8 down;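 further: probe is the protein aXip251-270 applied at 1 µg/mL to compound-printed slides; binding of probe to printed compounds measured as 667 nm fluorescence plus signal to noise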
[2] = small-molecule binders of probe aNOTCH3, primary screen, biochemical, small-molecule microarray, 635/667 nm fluorescence (AID 1120); conditions: higher = more signal;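 further: probe is a biotin-tagged antibody raised against NOTCH3 rather than NOTCH3 protein; score merges spot fluorescence near 667 nm with spot signal to noise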
[3] = small-molecule binders of probe aNOTCH2, primary screen, biochemical, small-molecule microarray, 635/667 nm fluorescence (AID 1121); conditions: higher = more signal;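 further: score merges feature fluorescence read at 667 nm with its signal to noise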
[4] = biological target: Carbonic anhydrase 2 (Homo sapiens) (UniProt P00918); assay: CAII small-molecule binders, profiling panel, biochemical, small-molecule microarray, Alexa647-labelled CAII (AID 1122); conditions: CAII-A647 binding fluorescence, higher = more signal
[5] = COS7 lysate on small-molecule microarray, probe aHis, 635 nm (AID 1123); conditions: COS7 cell lysate, fluorescence, higher = more signal;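 further: z-score combines 667nm fluorescence intensity with signal-to-noise per printed compound spot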
[6] = compound binding in COS7 lysate, probe aLAP1, primary screen, cell lysate, small-molecule microarray (AID 1124); conditions: probe aLAP1, fluorescence, higher = more signal;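 further: lysate comes from COS7 cells expressing LAP1 and is applied at 0.3 µg/mL; score merges spot fluorescence near 667 nm with signal-to-noise over triplicate slides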
Sam68 (KHDRBS1) = assay: Sam68 small-molecule binders, primary screen, biochemical, small-molecule microarray, 635 nm fluorescence (AID 1125); conditions: small-molecule microarray binding, higher = more signal;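 further: score merges 667 nm channel intensity with signal to noise over triplicate slides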
[7] = tested on: Chordin-like protein 2 (CHRDL2); assay: CHRDL2 small-molecule binders, primary screen, biochemical, small-molecule microarray, 635 nm fluorescence (AID 1126); conditions: small-molecule microarray binding, fluorescence 635 nm; higher = more signal;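 further: printed compound slides probed with Chrdl2 protein at 4 µg/mL for 1 h at 4 C; score merges 667 nm emission intensity with signal to noise over three replicate slides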
[8] = biological target: Concanavalin-A (Canavalia ensiformis) (UniProt P02866); assay: ConA small-molecule binders, primary screen, artefact control for SMM control protein annotation, biochemical, small-molecule microarray, Alexa647 label, 635 nm (AID 1127); conditions: ConA-A647 binding fluorescence, higher = more signal;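 further: z combines 667 nm emission intensity with signal-to-noise across three replicate slides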
Sequence of Concanavalin-A (Canavalia ensiformis) (P02866 whole entry, looked up): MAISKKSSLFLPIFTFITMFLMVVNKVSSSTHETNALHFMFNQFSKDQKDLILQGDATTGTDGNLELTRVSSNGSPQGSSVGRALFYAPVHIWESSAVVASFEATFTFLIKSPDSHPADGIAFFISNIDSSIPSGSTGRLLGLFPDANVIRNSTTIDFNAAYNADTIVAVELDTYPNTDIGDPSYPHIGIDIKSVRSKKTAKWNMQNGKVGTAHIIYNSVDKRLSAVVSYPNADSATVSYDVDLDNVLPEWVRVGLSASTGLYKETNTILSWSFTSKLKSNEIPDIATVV

[9] = anti-His antibody binders, primary screen, artefact control for SMM control protein annotation, biochemical, small-molecule microarray, 635 nm fluorescence (AID 1128); conditions: anti-His Alexa647 antibody binding, higher = more signal;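 further: score merges feature fluorescence with signal-to-noise for each printed compound spot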
[10] = tested on: Human papillomavirus type 1a E7 protein (residues 1-88); assay: HPV1a E7 small-molecule binders, primary screen, biochemical, small-molecule microarray, residues 1-88, 635 nm (AID 1129); conditions: small-molecule microarray binding, fluorescence 635 nm; higher = more signal
[11] = biological target: Focal adhesion kinase 1 (Homo sapiens) (UniProt Q05397); assay: small-molecule microarray binders of FAK, primary screen, biochemical, 635/667 nm fluorescence, BSA, DTT (AID 1130); conditions: PTK2 binding, 635 nm fluorescence, higher = more signal;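 further: composite of spot emission at 667 nm and signal to noise over triplicate slides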
Sequence of Focal adhesion kinase 1 (Homo sapiens) (Q05397 whole entry, looked up): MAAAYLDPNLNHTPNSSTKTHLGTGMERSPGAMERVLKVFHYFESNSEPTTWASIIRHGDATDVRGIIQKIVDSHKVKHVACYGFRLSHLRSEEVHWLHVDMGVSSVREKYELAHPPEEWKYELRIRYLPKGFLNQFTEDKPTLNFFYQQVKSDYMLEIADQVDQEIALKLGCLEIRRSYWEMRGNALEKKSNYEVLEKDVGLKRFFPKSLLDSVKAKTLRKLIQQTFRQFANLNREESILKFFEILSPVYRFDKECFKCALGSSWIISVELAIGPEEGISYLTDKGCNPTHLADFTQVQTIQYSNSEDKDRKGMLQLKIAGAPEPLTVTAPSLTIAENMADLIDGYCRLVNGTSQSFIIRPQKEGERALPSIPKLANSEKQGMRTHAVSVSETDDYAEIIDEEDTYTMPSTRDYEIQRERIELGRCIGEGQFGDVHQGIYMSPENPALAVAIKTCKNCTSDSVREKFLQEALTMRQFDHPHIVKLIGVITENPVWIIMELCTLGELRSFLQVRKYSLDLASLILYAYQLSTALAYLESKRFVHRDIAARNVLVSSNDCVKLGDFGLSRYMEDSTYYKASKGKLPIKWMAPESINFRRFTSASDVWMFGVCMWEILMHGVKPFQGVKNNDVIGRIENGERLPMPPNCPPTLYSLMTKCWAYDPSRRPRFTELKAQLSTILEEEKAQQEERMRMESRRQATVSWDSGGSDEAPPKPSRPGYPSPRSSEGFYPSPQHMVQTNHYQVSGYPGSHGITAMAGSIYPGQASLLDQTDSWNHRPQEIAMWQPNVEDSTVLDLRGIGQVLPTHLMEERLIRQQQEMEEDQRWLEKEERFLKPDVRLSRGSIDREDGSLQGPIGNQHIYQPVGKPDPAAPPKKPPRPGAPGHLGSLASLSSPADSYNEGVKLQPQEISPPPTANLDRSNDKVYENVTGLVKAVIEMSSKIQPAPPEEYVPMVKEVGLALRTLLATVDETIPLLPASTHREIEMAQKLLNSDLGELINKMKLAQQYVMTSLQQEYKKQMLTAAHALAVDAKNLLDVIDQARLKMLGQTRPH

[12] = tested on: Fibrinogen (Alexa647-labelled); assay: fibrinogen binders on compound microarrays, profiling panel, artefact control for SMM control-protein annotation, biochemical, small-molecule microarray, 635/667 nm fluorescence (AID 1131); conditions: fibrinogen-A647 binding fluorescence, higher = more signal;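 further: z-score merges 667 nm fluorescence with per-spot signal-to-noise over triplicate slides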
[13] = biological target: Follistatin (Homo sapiens) (UniProt P19883); assay: follistatin binders on small-molecule microarrays, primary screen, biochemical, small-molecule microarray, 635/667 nm fluorescence (AID 1132); conditions: FST binding, 635 nm fluorescence, higher = more signal
Sequence of Follistatin (Homo sapiens) (P19883 whole entry, looked up): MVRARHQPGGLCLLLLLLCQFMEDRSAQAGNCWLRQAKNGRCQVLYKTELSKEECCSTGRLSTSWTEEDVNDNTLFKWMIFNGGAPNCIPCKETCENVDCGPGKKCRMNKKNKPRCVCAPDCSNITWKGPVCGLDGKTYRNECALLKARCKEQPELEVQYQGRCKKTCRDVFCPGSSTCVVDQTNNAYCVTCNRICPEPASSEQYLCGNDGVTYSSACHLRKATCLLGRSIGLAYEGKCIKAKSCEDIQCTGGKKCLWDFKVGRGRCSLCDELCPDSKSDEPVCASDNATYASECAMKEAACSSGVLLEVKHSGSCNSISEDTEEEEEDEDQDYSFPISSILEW

[14] = biological target: Fibroblast growth factor 2 (Homo sapiens) (UniProt P09038); assay: FGF2 binders on small-molecule microarrays, primary screen, biochemical, small-molecule microarray, 635/667 nm fluorescence (AID 1133); conditions: small-molecule microarray binding, FGF2, fluorescence 635/667; higher = more signal
Sequence of Fibroblast growth factor 2 (Homo sapiens) (P09038 whole entry, looked up): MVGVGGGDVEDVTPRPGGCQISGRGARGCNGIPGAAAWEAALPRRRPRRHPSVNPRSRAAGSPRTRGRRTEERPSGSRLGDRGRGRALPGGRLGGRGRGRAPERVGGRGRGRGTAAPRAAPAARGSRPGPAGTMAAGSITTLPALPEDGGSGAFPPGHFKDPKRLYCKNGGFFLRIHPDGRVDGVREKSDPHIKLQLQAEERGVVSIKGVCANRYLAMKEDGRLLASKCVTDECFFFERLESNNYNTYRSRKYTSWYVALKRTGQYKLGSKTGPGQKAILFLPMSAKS

[15] = mitochondrial membrane potential change in A549 cells, profiling panel, cell-based, JC-1 fluorescence, basal, 24 h, 100 nL (AID 1138); conditions: higher = more signal;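 further: A549 lung adenocarcinoma cells under basal conditions with no added stimulus; test concentration not given here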
Lefty1 = Lefty1 binders on small-molecule microarrays, primary screen, biochemical, small-molecule microarray, 635/667 nm fluorescence (AID 1139); conditions: small-molecule microarray binding, fluorescence 635/667; higher = more signal
[16] = tested on: wheat germ agglutinin (Triticum aestivum), Alexa647-labelled; assay: wheat germ agglutinin binders on compound microarrays, profiling panel, artefact control for SMM control-protein annotation, biochemical, small-molecule microarray, 635/667 nm fluorescence (AID 1140); conditions: WGA-A647 binding, 635 nm fluorescence, higher = more signal;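 further: score merges 667 nm feature emission with signal to noise over triplicate slides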
[17] = biological target: Luciferin 4-monooxygenase (Photinus pyralis) (UniProt P08659); assay: firefly luciferase enzyme inhibitors, primary screen, biochemical, luminescence, purified enzyme, 2006 set (AID 1141); conditions: SteadyGlo luminescence, 30 min, higher = more signal, called active from +8 up or from −8 down;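 further: cell-free assay with purified firefly luciferase at 100 ng per well in PBS; test concentration not given here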
Sequence of Luciferin 4-monooxygenase (Photinus pyralis) (P08659 whole entry, looked up): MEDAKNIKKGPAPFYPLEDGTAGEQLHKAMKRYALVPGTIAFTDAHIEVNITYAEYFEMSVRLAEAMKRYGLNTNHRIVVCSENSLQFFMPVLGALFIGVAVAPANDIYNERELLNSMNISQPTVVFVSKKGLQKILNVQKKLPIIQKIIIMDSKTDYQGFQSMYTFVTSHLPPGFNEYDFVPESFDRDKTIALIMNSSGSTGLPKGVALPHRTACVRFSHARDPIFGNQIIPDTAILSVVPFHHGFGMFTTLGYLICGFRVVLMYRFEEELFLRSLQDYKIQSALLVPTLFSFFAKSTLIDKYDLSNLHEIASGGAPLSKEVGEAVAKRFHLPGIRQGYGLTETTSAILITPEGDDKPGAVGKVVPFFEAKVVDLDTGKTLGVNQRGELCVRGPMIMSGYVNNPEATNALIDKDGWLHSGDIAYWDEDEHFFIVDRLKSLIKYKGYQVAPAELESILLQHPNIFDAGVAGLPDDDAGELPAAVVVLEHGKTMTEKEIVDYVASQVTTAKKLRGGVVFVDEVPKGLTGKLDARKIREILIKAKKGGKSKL

| SMILES | composite z-score (Albumin (Bos taurus)) | composite Z-score [1] | composite z-score [2] | composite z-score [3] | composite z-score [4] | composite z-score [5] | composite z-score [6] | composite z-score (Sam68 (KHDRBS1)) | composite z-score [7] | composite z-score [8] | composite z-score [9] | composite z-score [10] | composite z-score [11] | composite z-score [12] | composite z-score [13] | composite z-score [14] | z-score [15] | composite z-score (Lefty1) | composite z-score [16] | z-score [17] |
| --- | --- | --- | --- | --- | --- | --- | --- | --- | --- | --- | --- | --- | --- | --- | --- | --- | --- | --- | --- | --- |
| COc1ccc([Si](C)(C)[C@H]2[C@H](CCO)O[C@@]3(C(=O)N(Cc4cccc(N5C(=O)c6ccccc6Oc6ccccc65)c4)c4ccccc43)[C@@H]2C)cc1 | 0.446 | 0.142 (inactive) | -0.0647 | -0.147 | 0.287 | 0.575 | 0.755 | 0.499 | -0.122 | 0.843 | 0.551 | 0.838 | -0.065 | 0.327 | -0.424 | 0.649 | 0.302 | -0.351 | 0.805 | 0.0939 (inactive) |
| COc1ccc(C#Cc2ccc3c(c2)[C@]2(C(=O)N3)[C@H](C(=O)O)[C@H]3C(=O)O[C@H](c4ccccc4)[C@H](c4ccccc4)N3[C@@H]2c2ccccc2OCCO)cc1 | 0.594 | 0.493 (inactive) | -0.301 | -0.0069 | 0.509 | 1.08 | 0.387 | 1.31 | 0.117 | 1.14 | 3.16 | 1.17 | 0.352 | 0.955 | 1.19 | 1.25 | -2.71 | 1.04 | 1.02 | -5.71 (inactive) |
| COC(=O)[C@@]1(Cc2ccccc2)[C@H]2c3cc(C(=O)N(C)C)n(Cc4ccc(C(F)(F)F)nc4)c3C[C@H]2CN1C(=O)c1ccccc1 | 0.463 | -0.031 (inactive) | 0.39 | 0.329 | 0.849 | 3.31 | 0.427 | 1.3 | -0.43 | 0.715 | 0.0389 | 1.29 | 0.74 | 1.01 | 0.714 | -0.428 | 0.353 | -0.655 | 0.736 | 2.32 (inactive) |
| CC(=O)c1ccc(C(O)C2C=CC3C(=O)N(c4ccccc4)C(=O)C3N2Nc2ccc(C(C)C)cc2)cc1 (stereo not given) | 0.0031 | -0.275 (inactive) | 0.247 | 0.216 | 0.666 | 1.97 | 0.463 | 1.13 | -0.185 | 1.13 | 0.779 | 1.23 | 0.329 | 0.939 | 1.13 | 1.1 | 0.678 | -0.212 | 1.17 | -1.41 (inactive) |
| COc1ccc(C(O)C2C=CC3C(=O)N(C)C(=O)C3N2N(c2ccccc2)c2ccccc2)cc1 (stereo not given) | 0.86 | 0.828 (inactive) | 0.016 | -0.0657 | 0.728 | 1.49 | 0.0978 | 0.731 | 0.0617 | 0.632 | 2.06 | 0.906 | 0.167 | 0.805 | 1.03 | 0.149 | 1.25 | -0.729 | 1.28 | 0.322 (inactive) |
| CCOC(=O)C1=CC[C@@H](c2ccc(OC)cc2)N(S(=O)(=O)c2ccc(C)cc2)[C@H]1c1ccc(C)cc1 | 0.446 | 0.477 (inactive) | 0.0203 | -0.084 | 0.222 | 1.99 | 0.423 | 1.34 | -0.554 | 0.669 | 1.23 | 1.18 | 0.389 | 0.844 | 0.633 | -0.0931 | 3.2 | 0.333 | 0.803 | 1.1 (inactive) |
| CCCCC(O)C1C=CC2C(=O)N(c3ccccc3)C(=O)C2N1Nc1ccc(C#N)cc1 (stereo not given) | 0.859 | 0.22 (inactive) | 0.426 | 0.349 | 0.721 | 2.68 | 1.23 | 1.17 | -0.0433 | 0.778 | 0.584 | 1.13 | 0.764 | 0.981 | 0.0191 | 0.0696 | 0.0808 | -0.295 | 0.819 | -1.45 (inactive) |
| O=C1[C@H]2C=C(I)[C@H](C[C@@H]2c2ccccc2)[C@@]12CO2 | -0.406 | -0.623 (inactive) | -0.0647 | -0.153 | -0.154 | -0.234 | -0.225 | 0.0643 | 0.664 | -0.267 | 0.214 | 0.0555 | -0.142 | -0.347 | 0.742 | 0.111 | 0.949 | 0.334 | -0.1 | -0.218 (inactive) |
| O=C1O[C@@H](c2ccccc2)[C@@H](c2ccccc2)N2[C@@H](c3ccc(OCCO)cc3)[C@]3(C(=O)Nc4ccc(C#CC5(O)CCCCCC5)cc43)[C@@H](C(=O)O)[C@H]12 | 0.572 | -0.014 (inactive) | 0.0745 | -0.0725 | 0.685 | 0.969 | 0.58 | 1.34 | -0.458 | 0.994 | 2.8 | 1.18 | 1.24 | 0.832 | 0.776 | 0.155 | 0.741 | 0.68 | 0.601 | -2.86 (inactive) |
| C=C(COC)/C(=C/C[C@H](OC(C)=O)c1ccccc1OCCO)c1cc(C(=O)OC)ccc1OC | 0.524 | 0.131 (inactive) | -0.129 | -0.113 | 0.467 | 1.82 | -0.175 | 0.44 | -0.152 | 0.362 | 0.101 | 0.639 | 0.473 | 0.328 | 1.18 | 0.54 | 0.45 | 0.726 | -0.0912 | -0.419 (inactive) |
| CC(C)OC(=O)CC(=O)CC(O)c1cccc([N+](=O)[O-])c1 (stereo not given) | 0.799 | -0.144 (inactive) | 0.241 | -0.177 | 0.633 | 0.707 | -0.107 | 1.22 | 0.01 | 0.828 | 0.68 | 1.14 | 0.4 | 0.438 | 0.461 | -0.277 | -0.428 | -0.0245 | 0.265 | 1.9 (inactive) |

— PubChem BioAssay
